High-throughput results deposited in PubChem BioAssay by several laboratories.
An excerpt weighted towards active compounds, which were near 5.3% of everything screened.
SUMO Mot1 rescue: inhibitors of SUMOylation pathway: yeast Mot1-301 growth rescue; growth rescue, % at 18.8 µM; S. cerevisiae Mot1-301 growth rescue, ATP luminescence, 38.5C; percent above DMSO median, 100 means doubled; actives 1% (n = 320,000);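 active = every valid replicate shows activation above 250% relative to neutral control wells; inactive = the rest, any valid replicate at or below 250%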
HIF act: HIF pathway transcriptional activation | U2OS HRE-luciferase reporter, luminescence; normalized: DMSO 0%, desferrioxamine 100% | activation, % at 7.5 µM (by protocol) | actives 0.32% (n = 300,000) | AID 1910;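 active = mean activation of at least 10% of the iron chelator positive control signal, with at least half of replicates also reaching 10%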
ALR inh: human ALR oxidase inhibition via reduced H2O2. P55789. purified ALR, DTT oxidation, H2O2 HRP-luminol luminescence. inhibition, % (concentration not given with the values). actives 3.8% (n = 290,000);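 active = mean replicate inhibition above about 79%, with every replicate also reaching it, limit read from the data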
Target sequence (P55789 whole entry, looked up): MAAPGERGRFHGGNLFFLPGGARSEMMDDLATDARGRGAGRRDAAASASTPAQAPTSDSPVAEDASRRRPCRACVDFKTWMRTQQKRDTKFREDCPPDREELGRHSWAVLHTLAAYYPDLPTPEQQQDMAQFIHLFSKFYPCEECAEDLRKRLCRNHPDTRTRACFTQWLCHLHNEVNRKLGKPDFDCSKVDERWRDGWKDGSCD
M18AAP inhibitor: PfM18AAP enzyme inhibition; recombinant PfM18AAP, H-Glu-NHMec fluorogenic cleavage; inhibition, % at 7.35 µM; actives 1.2% (n = 290,000); AID 1822;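 active = inhibition above the campaign mean inhibition over all tested compounds plus 3 SD, cut at about 28% in these data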
A number is an active result; – = inactive; · = not tested or not shown.

SMILES	SUMO Mot1 rescue	HIF act	ALR inh	M18AAP inhibitor
CCC(Sc1nc(-c2ccccc2)c(-c2ccccc2)[nH]1)C(=O)O (centres undefined)	–	–	82	–
CSc1nc(NCCOCCO)c2sc3nc(-c4ccco4)c4c(c3c2n1)CCC4	–	–	96.5	–
CCN(CC)CCNC(=O)Cn1ncc2ccccc2c1=O	776.2	–	–	–
Cc1cc(C)cc(OCC(=O)NNC(=O)CCC(=O)NCc2ccccc2)c1	–	–	–	–
COc1ccc(N2CCN(CCNC(=O)Nc3ccc([N+](=O)[O-])cc3OC)CC2)cc1	–	–	89	–
CCC(CCC(=O)Nc1ccc(S(N)(=O)=O)cc1)C(=O)O (centres undefined)	–	–	–	–
CCOc1nc2cnccc2n(CC(=O)Nc2cccc(C)c2)c1=O	–	–	–	–
CC(NC(=O)C12CC3CC(CC(C3)C1)C2)c1ccc(F)cc1 (centres undefined)	–	–	–	–
C=C(Cl)COc1cc(C)cc2oc(=O)cc(CC)c12	329	–	–	–
Nc1ccc2nc(CCCO)[nH]c2c1	–	–	99	–
CCCC(=O)Nc1c(C(=O)OCC)[nH]c2ccccc12	–	–	–	–
O=C(CSc1nc(O)c(-c2ccccc2)c(=O)[nH]1)N1CCOCC1	–	–	–	–
COc1cc(C2N(c3ccccc3)CCN2c2ccccc2)cc(OC)c1OC	–	–	99	–
CCc1ccc(OC)c(-c2csc(N)n2)c1	–	–	98	–
CCN(CC)CCCn1c(=S)[nH]c2cc(Cl)ccc2c1=O	–	–	–	–
CN(C)c1ccc(/C=N/Nc2cccc(C(=O)O)c2)cc1	–	–	99	–
O=C(CN(C(=O)c1csnn1)c1cccc(C(F)(F)F)c1)NCc1ccc(F)cc1	–	–	–	–
Cc1cc(C(=O)CCl)c(C)n1Cc1ccco1	–	–	96.8	–
Oc1ccc(/C=C/c2cnccn2)cc1	–	–	83	–
Cc1cc2nc(-c3ccc(SCc4ccccn4)nc3)[nH]c2cc1C	–	–	97.7	–
CC1=NOC(=O)/C1=C\c1ccc(-c2ccc(Br)cc2)o1	·	–	·	–
Cc1cc(C)n2nc(C(=O)OCC(=O)NCc3ccccc3)nc2n1	–	·	–	·
CCOC(=O)/C(C#N)=C/c1cc2cc(C)c(C)cc2nc1Cl	–	–	–	–
CCCc1cc(=O)oc2c(C)c(OCC(=O)Nc3cccnc3)ccc12	–	–	–	–
CN(C)c1ccc(CN(CC2CCCO2)C(=O)c2cccs2)cc1 (centres undefined)	–	–	92	–
SMILES	SUMO Mot1 rescue	HIF act	ALR inh	M18AAP inhibitor
c1ccc(CC(Nc2ccccn2)c2ccccc2)cc1 (centres undefined)	–	–	–	–
COc1cccc(-c2nc(CS(=O)CC(=O)NCCCOC(C)C)c(C)o2)c1 (centres undefined)	–	–	98.8	–
Cn1ccs/c1=N\C(=O)Nc1cccc(Cl)c1	–	–	–	–
O=C(OCC(=O)N1CCN(c2ccccc2)CC1)c1ccc(Cl)nc1	–	–	97	·
CCOC(=S)SCC(=O)Nc1ncc(C)s1	–	–	99.4	–
CN(C(=O)c1cccc(NC(=O)Cc2ccc([N+](=O)[O-])cc2)c1)C1CC1	–	·	–	·
COc1ccc(-c2nc(CS(=O)CC(=O)NC3CCCC3)c(C)o2)cc1OC (centres undefined)	–	–	99.2	–
CCN(CC)c1ccc(NC(=O)CSc2nc3nc(C)cc(C)c3c(=O)[nH]2)cc1	–	386	·	·
Cc1ccc(CN(C(=O)COc2ccc(Br)cc2)C2CCS(=O)(=O)C2)o1 (centres undefined)	–	·	–	–
COc1ccc2cc(C(C)C(=O)NC3CCC(O)CC3)ccc2c1 (centres undefined)	–	–	·	–
COc1ccc(NC(=O)CCS(=O)(=O)c2ccc3c(c2)CCN3C(C)=O)cc1	–	10	–	–
CCN=c1scc(C)n1/N=C/c1cc(Br)c(O)c(OC)c1	–	–	87	35
CCCCc1c(O)nc(SCC(=O)c2ccccc2)n(-c2ccccc2OC)c1=O	–	–	99	–
Cc1ccc(CSc2nc3sc(C)c(C)c3c(=O)n2Cc2ccco2)cc1	·	–	97	–
O=C(N/N=C/c1c(F)cccc1Cl)C1CC1	–	–	–	–
Nc1cc(-c2cccc([N+](=O)[O-])c2)[nH]n1	–	–	–	–
COCCCNC(=O)c1ccccc1Oc1ccccc1	–	–	98	–
